Experimental data reported in ChEMBL document CHEMBL1961873, “Compounds: GSK PKIS; Assays: Nanosyn kinase panel” (2012).
Where “and” joins values, the source holds several entries; their conditions need not be identical. Identical values can stand only once.

Tests used:
[1] = biological target: Protein kinase C gamma type (Homo sapiens) (UniProt P05129); settings: at 1 µM;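 also: each value is an averaged percent inhibition of the enzyme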
[2] = biological target: T1, Protein kinase C iota type (Homo sapiens) (UniProt P41743); settings: at 0.1 µM
T1 sequence (whole entry): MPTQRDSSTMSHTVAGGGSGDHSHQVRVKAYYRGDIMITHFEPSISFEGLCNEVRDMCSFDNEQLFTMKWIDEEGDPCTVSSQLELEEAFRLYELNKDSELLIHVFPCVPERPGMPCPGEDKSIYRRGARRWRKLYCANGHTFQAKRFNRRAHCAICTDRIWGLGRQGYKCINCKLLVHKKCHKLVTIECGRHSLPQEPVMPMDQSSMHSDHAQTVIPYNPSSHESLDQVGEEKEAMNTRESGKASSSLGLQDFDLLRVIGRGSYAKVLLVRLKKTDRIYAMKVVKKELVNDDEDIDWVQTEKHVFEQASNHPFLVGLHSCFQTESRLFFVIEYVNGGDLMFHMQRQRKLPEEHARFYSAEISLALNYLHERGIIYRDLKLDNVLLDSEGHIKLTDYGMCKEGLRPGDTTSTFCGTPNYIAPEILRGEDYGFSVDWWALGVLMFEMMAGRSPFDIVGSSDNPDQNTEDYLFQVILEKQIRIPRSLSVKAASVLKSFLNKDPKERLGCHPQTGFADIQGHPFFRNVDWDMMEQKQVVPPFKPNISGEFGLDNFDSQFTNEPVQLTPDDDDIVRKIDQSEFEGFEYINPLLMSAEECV

[3] = biological target: T1, Protein kinase C iota type (Homo sapiens); settings: at 1 µM
[4] = biological target: Protein kinase C theta type (Homo sapiens) (UniProt Q04759); settings: at 0.1 µM
[5] = biological target: Protein kinase C theta type (Homo sapiens) (UniProt Q04759); settings: at 1 µM
[6] = biological target: Protein kinase C beta type (Homo sapiens) (UniProt P05771); settings: at 0.1 µM
[7] = biological target: Protein kinase C beta type (Homo sapiens) (UniProt P05771); settings: at 1 µM
[8] = biological target: T2, Serine/threonine-protein kinase D1 (Homo sapiens) (UniProt Q15139); settings: at 0.1 µM
T2 sequence (whole entry): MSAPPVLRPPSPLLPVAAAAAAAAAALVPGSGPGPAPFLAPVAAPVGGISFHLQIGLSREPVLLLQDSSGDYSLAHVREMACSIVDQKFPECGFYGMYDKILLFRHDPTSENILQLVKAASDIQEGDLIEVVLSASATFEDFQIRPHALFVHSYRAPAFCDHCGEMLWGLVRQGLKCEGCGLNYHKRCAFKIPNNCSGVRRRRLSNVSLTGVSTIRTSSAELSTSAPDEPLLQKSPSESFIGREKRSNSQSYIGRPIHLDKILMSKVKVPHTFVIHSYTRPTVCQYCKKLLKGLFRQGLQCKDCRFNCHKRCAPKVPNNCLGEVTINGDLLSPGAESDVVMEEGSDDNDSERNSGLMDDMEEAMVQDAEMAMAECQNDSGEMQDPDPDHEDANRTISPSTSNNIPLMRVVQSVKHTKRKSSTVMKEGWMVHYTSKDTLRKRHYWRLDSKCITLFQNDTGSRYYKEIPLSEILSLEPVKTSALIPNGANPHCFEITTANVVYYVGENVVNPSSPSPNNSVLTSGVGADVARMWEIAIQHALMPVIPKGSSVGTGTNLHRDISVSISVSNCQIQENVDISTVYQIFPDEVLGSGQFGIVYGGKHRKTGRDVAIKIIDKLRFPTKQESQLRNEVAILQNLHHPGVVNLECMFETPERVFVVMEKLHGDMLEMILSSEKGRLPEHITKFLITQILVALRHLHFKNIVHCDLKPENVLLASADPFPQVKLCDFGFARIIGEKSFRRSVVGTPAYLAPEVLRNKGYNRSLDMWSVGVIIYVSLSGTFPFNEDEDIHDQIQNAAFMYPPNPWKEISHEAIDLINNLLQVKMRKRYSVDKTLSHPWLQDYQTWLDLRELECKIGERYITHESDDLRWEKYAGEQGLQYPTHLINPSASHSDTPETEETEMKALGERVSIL

[9] = biological target: T2, Serine/threonine-protein kinase D1 (Homo sapiens); settings: at 1 µM
[10] = biological target: T3, Serine/threonine-protein kinase D2 (Homo sapiens) (UniProt Q9BZL6); settings: at 0.1 µM;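 also: reported percent inhibition values are means, part of the GSK PKIS kinase panel screen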
T3 sequence (whole entry): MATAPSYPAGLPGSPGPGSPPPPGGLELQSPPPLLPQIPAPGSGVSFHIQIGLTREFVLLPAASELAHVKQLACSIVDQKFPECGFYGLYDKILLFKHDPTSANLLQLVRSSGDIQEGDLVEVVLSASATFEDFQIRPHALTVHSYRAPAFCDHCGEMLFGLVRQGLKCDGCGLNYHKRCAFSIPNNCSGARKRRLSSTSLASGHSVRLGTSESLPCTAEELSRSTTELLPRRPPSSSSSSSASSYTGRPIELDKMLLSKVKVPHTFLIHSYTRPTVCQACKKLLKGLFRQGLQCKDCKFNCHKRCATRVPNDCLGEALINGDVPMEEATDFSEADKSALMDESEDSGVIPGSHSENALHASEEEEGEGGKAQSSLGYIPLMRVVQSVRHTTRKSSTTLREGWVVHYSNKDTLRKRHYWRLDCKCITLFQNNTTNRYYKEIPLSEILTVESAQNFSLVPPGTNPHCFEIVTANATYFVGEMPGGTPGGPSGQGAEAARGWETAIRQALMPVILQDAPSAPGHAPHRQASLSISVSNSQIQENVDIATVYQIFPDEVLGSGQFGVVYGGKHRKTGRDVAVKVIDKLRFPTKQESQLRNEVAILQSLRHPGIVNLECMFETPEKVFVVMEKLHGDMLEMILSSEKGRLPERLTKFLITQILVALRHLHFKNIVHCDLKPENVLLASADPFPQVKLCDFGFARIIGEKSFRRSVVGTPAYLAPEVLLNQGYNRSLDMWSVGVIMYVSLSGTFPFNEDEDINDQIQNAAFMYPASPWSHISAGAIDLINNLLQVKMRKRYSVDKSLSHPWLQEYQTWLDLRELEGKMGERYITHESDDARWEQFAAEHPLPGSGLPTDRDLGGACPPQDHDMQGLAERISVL

Protein kinase C beta type (Homo sapiens), sequence (P05771 2-671 limits assumed): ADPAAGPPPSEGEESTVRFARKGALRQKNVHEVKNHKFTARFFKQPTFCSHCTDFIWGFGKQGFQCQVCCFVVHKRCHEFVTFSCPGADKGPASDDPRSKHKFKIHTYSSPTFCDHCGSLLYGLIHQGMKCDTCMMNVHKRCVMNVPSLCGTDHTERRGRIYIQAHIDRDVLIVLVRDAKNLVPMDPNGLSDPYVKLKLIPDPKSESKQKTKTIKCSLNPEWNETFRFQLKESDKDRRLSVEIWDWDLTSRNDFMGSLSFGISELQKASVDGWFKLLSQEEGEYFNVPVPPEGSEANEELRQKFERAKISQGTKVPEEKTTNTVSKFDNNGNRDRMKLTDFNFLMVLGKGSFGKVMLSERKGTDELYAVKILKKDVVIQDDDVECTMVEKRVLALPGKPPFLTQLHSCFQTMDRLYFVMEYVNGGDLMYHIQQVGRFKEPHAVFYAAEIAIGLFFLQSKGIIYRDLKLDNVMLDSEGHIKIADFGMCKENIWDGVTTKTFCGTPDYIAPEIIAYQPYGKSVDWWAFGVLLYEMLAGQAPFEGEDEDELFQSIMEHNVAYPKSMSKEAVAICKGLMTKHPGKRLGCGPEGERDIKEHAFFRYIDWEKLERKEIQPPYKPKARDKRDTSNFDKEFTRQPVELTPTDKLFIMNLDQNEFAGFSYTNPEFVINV
Protein kinase C theta type (Homo sapiens), sequence (Q04759 whole entry, looked up): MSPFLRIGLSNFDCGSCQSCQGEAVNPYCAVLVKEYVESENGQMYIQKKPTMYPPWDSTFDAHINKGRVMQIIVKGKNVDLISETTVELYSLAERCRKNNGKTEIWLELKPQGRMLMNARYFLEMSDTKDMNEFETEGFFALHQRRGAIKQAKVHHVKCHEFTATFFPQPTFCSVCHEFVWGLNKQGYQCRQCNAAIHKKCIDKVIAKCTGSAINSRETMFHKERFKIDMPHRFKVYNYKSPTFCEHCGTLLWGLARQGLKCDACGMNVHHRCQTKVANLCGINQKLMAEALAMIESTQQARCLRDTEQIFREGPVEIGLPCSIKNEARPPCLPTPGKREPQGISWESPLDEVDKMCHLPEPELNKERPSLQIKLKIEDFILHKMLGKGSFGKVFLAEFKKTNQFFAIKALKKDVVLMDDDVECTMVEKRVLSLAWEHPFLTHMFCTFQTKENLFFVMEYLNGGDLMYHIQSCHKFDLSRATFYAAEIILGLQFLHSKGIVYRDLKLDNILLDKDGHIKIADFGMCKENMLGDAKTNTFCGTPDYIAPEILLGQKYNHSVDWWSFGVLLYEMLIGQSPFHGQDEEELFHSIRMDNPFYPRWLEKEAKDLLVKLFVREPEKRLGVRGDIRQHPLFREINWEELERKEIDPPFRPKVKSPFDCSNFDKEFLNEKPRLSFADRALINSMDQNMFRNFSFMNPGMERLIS

COc1cc(N2CCN(C(C)C)CC2)ccc1Nc1nc(Nc2cccc3ncccc23)c2cc[nH]c2n1
inhibition [1]: 0.74% | inhibition [2]: -0.08% | inhibition [3]: 0.58% | inhibition [4]: -0.84% | inhibition [5]: -1.07% | inhibition [6]: -0.21% | inhibition [7]: 0.45% | inhibition [8]: -0.17% | inhibition [9]: 3.6% | inhibition [10]: 0.68%

O=C(O[C@H]1CN[C@H](C#Cc2cc3ncnc(Nc4ccc5c(ccn5Cc5cc(F)ccc5F)c4)c3s2)C1)N1CCOCC1
inhibition [1]: 3.05% | inhibition [2]: 2.82% | inhibition [3]: 3.06% | inhibition [4]: 1.84% | inhibition [5]: 0.91% | inhibition [6]: 1.75% | inhibition [7]: 0.99% | inhibition [8]: 3.66% | inhibition [9]: 6.58% | inhibition [10]: 4.5%

COc1cc2c(cc1Nc1nc(Nc3cccc(F)c3C(N)=O)c3cc[nH]c3n1)N(C(=O)CN1CCN(C(C)C)CC1)CC2
inhibition [1]: 3.85% | inhibition [2]: -0.63% | inhibition [3]: -1.02% | inhibition [4]: 2.08% | inhibition [5]: 5.05% | inhibition [6]: 1.31% | inhibition [7]: 2.64% | inhibition [8]: 4.89% | inhibition [9]: 12.4% | inhibition [10]: 4.84%

COc1cccc(Nc2nccc(-c3cnn4ncccc34)n2)c1
inhibition [1]: 9.31% | inhibition [2]: -1.42% | inhibition [3]: -1.07% | inhibition [4]: 0.2% | inhibition [5]: 4.75% | inhibition [6]: 0.37% | inhibition [7]: 7.43% | inhibition [8]: 4.01% | inhibition [9]: 38.2% | inhibition [10]: 2.78%

N#Cc1cccc(Nc2ncc(-c3ccccc3)o2)c1
inhibition [1]: 5.3% | inhibition [2]: 0.25% | inhibition [3]: 0.06% | inhibition [4]: 1.33% | inhibition [5]: 3.57% | inhibition [6]: 0.6% | inhibition [7]: 1.2% | inhibition [8]: 5.32% | inhibition [9]: 2.44% | inhibition [10]: 1.97%

Cn1c(-c2nonc2N)nc2cnccc21
inhibition [1]: 2.78% | inhibition [2]: 1.03% | inhibition [3]: 3.76% | inhibition [4]: 1.13% | inhibition [5]: 3.08% | inhibition [6]: 1.16% | inhibition [7]: 5.62% | inhibition [8]: 3.06% | inhibition [9]: 14.8% | inhibition [10]: 2.42%

CS(=O)(=O)Nc1ccc(-c2cc(-c3ccccc3)cc(C(N)=O)c2N)cc1
inhibition [1]: 1.39% | inhibition [2]: 1.17% | inhibition [3]: 1.73% | inhibition [4]: 0.69% | inhibition [5]: 0.71% | inhibition [6]: 0.99% | inhibition [7]: 1.98% | inhibition [8]: 1.67% | inhibition [9]: 1.98% | inhibition [10]: 0.22%

Cc1c2ccc(N(C)c3ccnc(Nc4cccc(S(N)(=O)=O)c4)n3)cc2nn1C
inhibition [1]: 6.91% | inhibition [2]: 1.66% | inhibition [3]: 2.75% | inhibition [4]: 1.34% | inhibition [5]: 2.51% | inhibition [6]: 1.36% | inhibition [7]: 2.7% | inhibition [8]: -0.64% | inhibition [9]: 2.68% | inhibition [10]: 1.1%

CCS(=O)(=O)c1ccc(OC)c(Nc2ncc(-c3cccc(F)c3)o2)c1
inhibition [1]: 5.39% | inhibition [2]: 2.05% | inhibition [3]: 3.04% | inhibition [4]: 2.72% | inhibition [5]: 4.21% | inhibition [6]: 1.9% | inhibition [7]: 4.01% | inhibition [8]: 4.25% | inhibition [9]: 5.42% | inhibition [10]: 3.92%

Cc1cc(O)cc(C)c1/C=C/c1cncc(C(=O)OC(C)(C)C)c1
inhibition [1]: 2.62% | inhibition [2]: 2.97% | inhibition [3]: 0.22% | inhibition [4]: 1.48% | inhibition [5]: 1.91% | inhibition [6]: 1.37% | inhibition [7]: 1.05% | inhibition [8]: 2.14% | inhibition [9]: 2.96% | inhibition [10]: 1.79%

c1cnn2ncc(-c3ccnc(NCCCN4CCOCC4)n3)c2c1
inhibition [1]: 4.8% | inhibition [2]: 0.92% | inhibition [3]: 4.4% | inhibition [4]: 2.07% | inhibition [5]: 2.41% | inhibition [6]: 1.96% | inhibition [7]: 3.47% | inhibition [8]: 2.81% | inhibition [9]: 5.95% | inhibition [10]: 3.62%

COc1ccccc1-c1cc(/C=C2\C(=O)Nc3ncc(Br)cc32)cc(Br)c1O
inhibition [1]: 2.98% | inhibition [2]: 0.64% | inhibition [3]: 2.57% | inhibition [4]: 1.61% | inhibition [5]: 1.73% | inhibition [6]: 2.24% | inhibition [7]: 0.81% | inhibition [8]: 3.57% | inhibition [9]: 6.42% | inhibition [10]: 4.74%

N#Cc1ccc2c(-c3ccnc(NC4CC4)n3)c(-c3ccc(F)cc3)nn2c1
inhibition [1]: 1.83% | inhibition [2]: 0.18% | inhibition [3]: 0.6% | inhibition [4]: 1.35% | inhibition [5]: 1.42% | inhibition [6]: 1.33% | inhibition [7]: 4.8% | inhibition [8]: 5.97% | inhibition [9]: 40% | inhibition [10]: 5.96%

CNC(=O)c1cncc(/C=C/c2ccccc2C)c1
inhibition [1]: 4.82% | inhibition [2]: 0.25% | inhibition [3]: 1.08% | inhibition [4]: 2.42% | inhibition [5]: 5.04% | inhibition [6]: 0.51% | inhibition [7]: 3.14% | inhibition [8]: 3.24% | inhibition [9]: 5.01% | inhibition [10]: 3.71%

Nc1ncnc2occ(-c3ccc(NC(=O)Nc4cc(C(F)(F)F)ccc4F)cc3)c12
inhibition [1]: 4.25% and -2.46% | inhibition [2]: 1.22% and 0.26% | inhibition [3]: 2.9% and 0.4% | inhibition [4]: 0.8% and -1.06% | inhibition [5]: -0.69% and -1.44% | inhibition [6]: 0.86% and -0.64% | inhibition [7]: 1.67% and 0.08% | inhibition [8]: 1.55% and -2.08% | inhibition [9]: 2.08% and -1.19% | inhibition [10]: 1.19% and -0.28%
